PvdQ inh: P. aeruginosa PvdQ acylase inhibitors, primary screen, biochemical, fluorescence, plate reader and imaging, single point | PvdQ acylase [Pseudomonas aeruginosa LESB58] | purified PvdQ acylase | inhibition, % at 10 µM | hit rate 0.063% among 340,000; in the data active means inhibition above about 30%, passing the limit was not always enough; inconclusive means no clear call, values can overlap the other calls;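 further: 0% = vehicle neutral wells and 100% = reference inhibitor wells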
PGC1a acetyl inh: inhibitors of PGC1a acetylation signal, primary screen, cell-based, U2OS, AlphaScreen, inhibitor mode | AlphaScreen anti-acetyl-lysine; with virally co-expressed GCN5 acetyltransferase | inhibition, % at 15.6 µM | hit rate 0.17% among 350,000;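 active means every replicate shows inhibition of at least 40%; inconclusive means mean inhibition at least 40% but some replicate below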;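 further: 0% = neutral control wells and 100% = positive control wells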
C2C12 statin: suppressors of statin myotoxicity in C2C12 myotubes, primary screen, cell-based, single point, plate reader; hit rate 0.78% among 330,000; rescue of ATP level, % at 7.49 µM; C2C12 myotubes + simvastatin, ATP luminescence, 48 h; scaled: DMSO 0, geranylgeraniol control 100;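 active means mean ATP rescue above about 67%, or every replicate alone reaching that limit, limit read from the data, passing the limit was not always enough; inconclusive means no clear call, values can overlap the other calls; inactive means mean under the limit and some replicate under it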;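 further: myotubes were challenged with 10 µM simvastatin during compound exposure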
miR122 inh: miR-122 Renilla sensor signal increase in Huh7, primary screen, miR-122 inhibitor project, cell-based, single point, plate reader | hit rate 0.3% among 340,000 | AID 602342, 2012 | activation (reporter increase), % at 12.5 µM | Huh7 miR-122 Renilla luciferase sensor, 48 h; neutral wells = 0, positive control = 100;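 active means mean replicate activation score at least 90 and every replicate individually at or above 90; inconclusive means only one of the two criteria met; inactive means neither criterion met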;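 further: higher luciferase means less miR-122 activity so hits act as miR-122 inhibitors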
DENV2 CPE rescue: inhibitors of DENV2 cytopathic effect, primary screen, cell-based, plate reader, single concentration; DENV2-infected cells, cytopathic effect rescue; CPE inhibition, % at 9.99 µM; hit rate 1.7% among 350,000; in the data active means CPE inhibition above about 20%, passing the limit was not always enough; inconclusive means no clear call, values can overlap the other calls; tested in BHK-21 cells;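 further: 0% = median of neutral control wells and 100% = median of positive control wells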
The depositor's hits bear a star; [ ] = dose if it differs, or a comment. Sampled rows, rich in hits. Any-hit rate of the full collection: about 2.2%.

Screening O=C1c2ccccc2NC(c2ccc(Br)s2)N1O (stereo not given) returned DENV2 CPE rescue 52.7*.
`CCOc1ccc(-c2c(C#N)c(N)nc3c2c(=O)n(C)c(=O)n3C)cc1OC` gave PvdQ inh -4.0, PGC1a acetyl inh 40.4, C2C12 statin 83.9* and miR122 inh 1.0.
Screening Cc1ccc(C23OCCN2CCn2nc4ccccc4c23)cc1 (stereo not given) returned PvdQ inh -7.6, PGC1a acetyl inh 1.5, C2C12 statin 1.5, miR122 inh -1.9 and DENV2 CPE rescue 73.6*.
`C[C@H](CO)N1C[C@H](C)[C@@H](CN(C)S(=O)(=O)c2cccs2)OCc2ccccc2-c2c(n(C)c3ccccc23)C1=O` gave PGC1a acetyl inh 1.3 and DENV2 CPE rescue -1.3.
For COc1cc(NS(=O)(=O)c2ccc3c(c2)C(C)(C)C(=O)N3C)cc(OC)c1 the results were PvdQ inh -14.8, PGC1a acetyl inh -6.7, C2C12 statin 6.1, miR122 inh 97.6* and DENV2 CPE rescue 11.4.
Screening Cc1cc(N2CCN(C)CC2)n2nc(-c3ccc(Cl)cc3)nc2n1 returned PvdQ inh 4.3 and DENV2 CPE rescue 35.1*.
CC1(c2nnnn2Cc2ccccc2)CCC(=O)N1CCCN1CCOCC1 (stereo not given) was read as DENV2 CPE rescue 19.5.
CN(C)CCCNC(=O)[C@H]1[C@H](CO)[C@H]2Cn3c(cccc3=O)[C@@H]1N2CC1CC1 was read as C2C12 statin 8.7 and DENV2 CPE rescue -1.1.
`COc1ccc2c3c([nH]c2c1)[C@H](CO)N(C(=O)CN(C)C)CC31CCN(Cc2cncnc2)CC1` gave PGC1a acetyl inh 6.8 and DENV2 CPE rescue 5.6.
`COCC(=O)N1CC2(C1)CN(C(=O)NC1CCCC1)[C@H](CO)c1c2c2ccc(OC)cc2n1C` gave PGC1a acetyl inh -16.9 and DENV2 CPE rescue 68.5*.
O=C(NCc1cccnc1)C(=O)NCC(c1ccco1)N1CCN(c2ccccc2)CC1 (stereo not given) was read as PvdQ inh 17.4, PGC1a acetyl inh 11.1, C2C12 statin 5.3, miR122 inh -1.2 and DENV2 CPE rescue 21.0*.
`COC(=O)[C@]1(Cc2ccccc2)N[C@H](CN(C)S(=O)(=O)c2ccc(C)cc2)[C@@H]2C(=O)N(Cc3ccccc3)C(=O)[C@@H]21` gave PvdQ inh -11.8, PGC1a acetyl inh 8.2, C2C12 statin -29.2, miR122 inh 1.4 and DENV2 CPE rescue 24.2*.
Screening COc1ccc2c(c1)[C@H]1[C@H](CO2)[C@H](c2ccccc2)[C@]2(C)C(=O)Nc3cc(F)ccc3C(=O)N12 returned PvdQ inh -14.4, C2C12 statin -2.2, miR122 inh -8.9 and DENV2 CPE rescue -6.0.
`C[C@@H]1CCCCO[C@H](CN(C)C(=O)NC2CCCCC2)[C@@H](C)CN([C@@H](C)CO)C(=O)c2cc(NC(=O)Cc3ccccc3)ccc2O1` gave PGC1a acetyl inh 3.1, miR122 inh 0.3[16.7 µM] and DENV2 CPE rescue -6.4.
COc1ccc(NC(=O)N2CCC3(CC2)CN(C(=O)CN2CCOCC2)[C@@H](CO)c2[nH]c4cc(OC)ccc4c23)cc1 was read as PGC1a acetyl inh -2.9 and DENV2 CPE rescue 24.8*.
`C[C@H]1CN([C@@H](C)CO)C(=O)c2cc(/C=C/c3ccccc3)cnc2O[C@@H]1CN(C)C(=O)C1CCCCC1` gave PGC1a acetyl inh -1.6, C2C12 statin 8.3, miR122 inh -9.0[16.7 µM] and DENV2 CPE rescue 10.8.
`O=C(Nc1nc2ccc(S(=O)(=O)N3CCCC3)cc2s1)C1CCCCC1` gave PvdQ inh -12.3, PGC1a acetyl inh -40.1 and miR122 inh 130.4*.
`COc1ccc(Br)cc1[C@H]1[C@H]2C=CC[C@@H](C)[C@@H]2C(=O)N1Cc1ccccc1` gave PvdQ inh -7.3, C2C12 statin 12.1, miR122 inh -2.5 and DENV2 CPE rescue 66.4*.
Screening O=C(NCC[C@H]1CC[C@@H](NC(=O)c2ccccc2F)[C@@H](CO)O1)c1ccc2c(c1)OCO2 returned PGC1a acetyl inh 2.8, C2C12 statin -29.6, miR122 inh -4.7[16.7 µM] and DENV2 CPE rescue 4.9.
For O=S(=O)(N[C@H]1CC[C@@H](CCn2cc(C3(O)CCCC3)nn2)O[C@H]1CO)c1ccc(Cl)cc1 the results were PGC1a acetyl inh -9.4, C2C12 statin 16.8, miR122 inh -7.2[16.7 µM] and DENV2 CPE rescue 2.8.
Screening CCN(C[C@H]1N[C@@](C)(C(=O)OC)[C@H]2C(=O)N(C)C(=O)[C@@H]12)S(=O)(=O)c1ccc(-c2ccccc2)cc1 returned PvdQ inh -11.9, C2C12 statin 6.7 and DENV2 CPE rescue 20.1*.
`CCCCCCCNC(=O)C1(CC2CC(c3ccc(Cl)cc3)=NO2)CCN(C(=O)OC(C)(C)C)CC1` (stereo not given) gave PvdQ inh -6.4, PGC1a acetyl inh -8.0, C2C12 statin 121.1*, miR122 inh 3.7 and DENV2 CPE rescue -0.4.
`C[C@H]1CN([C@@H](C)CO)C(=O)c2cc(C#Cc3cccc(F)c3)cnc2O[C@@H]1CN(C)C(=O)C1CCCCC1` gave PGC1a acetyl inh -16.7, C2C12 statin inconclusive, miR122 inh -4.0[16.7 µM] and DENV2 CPE rescue 10.8.
`CN1CCN(C(=O)C[C@H]2CC[C@H]3[C@@H](COc4ccc(NC(=O)c5cccs5)cc4C(=O)N3C)O2)CC1` gave PGC1a acetyl inh 6.2, C2C12 statin -10.7, miR122 inh -5.8[16.7 µM] and DENV2 CPE rescue -11.8.
Screening CCCn1c(=N)n(CC(O)COc2ccc(C)cc2)c2ccccc21 (stereo not given) returned PvdQ inh -16.2, PGC1a acetyl inh 29.7, C2C12 statin -19.4 and DENV2 CPE rescue 41.4*.
`Cc1noc(C)c1NC(=O)Nc1ccc2c(c1)C(=O)N([C@H](C)CO)C[C@H](C)[C@@H](CN(C)C(=O)Nc1c(C)noc1C)OCCCC[C@H](C)O2` gave PGC1a acetyl inh 1.3, miR122 inh 12.5[16.7 µM] and DENV2 CPE rescue 0.4.
Screening Cc1cc(NC(=O)CCS(=O)(=O)c2nc(-c3ccccc3)cc(C(F)(F)F)n2)no1 returned PvdQ inh -14.4, PGC1a acetyl inh 89.9* and miR122 inh 20.7.
Screening O=C(NCc1ccccc1)[C@@H]1C[C@H]1[C@@H](NP(=O)(c1ccccc1)c1ccccc1)c1ccccc1 returned PvdQ inh 7.6, C2C12 statin 15.1 and DENV2 CPE rescue 6.8.
For O=C(N[C@H]1CCC(=O)N(CCSc2ccc(Br)cc2)CC1)OCc1ccccc1 the results were PvdQ inh -5.8, PGC1a acetyl inh 5.3, C2C12 statin 11.1, miR122 inh 1.5 and DENV2 CPE rescue -2.1.
Screening C[C@H]1CN([C@@H](C)CO)C(=O)CCCn2cc(nn2)CO[C@H]1CN(C)S(=O)(=O)c1ccc(-n2cccn2)cc1 returned PGC1a acetyl inh 6.1 and DENV2 CPE rescue -2.7.
`C[C@@H]1CN([C@H](C)CO)C(=O)c2cc(NC(=O)Nc3ccccc3)ccc2O[C@@H](C)CCCCO[C@@H]1CN(C)Cc1ccccc1` gave PGC1a acetyl inh -4.9, miR122 inh 2.1[16.7 µM] and DENV2 CPE rescue -2.5.
For C[C@H](CO)N1C[C@H](C)[C@H](CN(C)C(=O)CCCN(C)C)OCCCC[C@H](C)Oc2ccc(NC(=O)Cc3ccccc3)cc2C1=O the results were PGC1a acetyl inh 11.0, miR122 inh -0.7[16.7 µM] and DENV2 CPE rescue 98.2*.

Screens from PubChem BioAssay.
